# From the supplement of paper PMC8728848
# This is one part of a sample in which the strongest signals are shown more often than they occur.
# B1: SHCBP1-GST (Homo sapiens), Q8NEM2 (protein)
# chain: MADGSLTGGGLEAAAMAPERMGWAVEQELASLEKGLFQDEDSCSDCSYRDKPGSSLQSFMPEGKTFFPEIFQTNQLLFYERFRAYQDYILADCKASEVQEFTAEFLEKVLEPSGWRAVWHTNVFKVLVEITDVDFAALKAVVRLAEPYLCDSQVSTFTMECMKELLDLKEHRLPLQELWVVFDDSGVFDQTALAIEHVRFFYQNIWRSWDEEEEDEYDYFVRCVEPRLRLHYDILEDRVPSGLIVDYHNLLSQCEESYRKFLNLRSSLSNCNSDSEQENISMVEGLKLYSEMEQLKQKLKLIENPLLRYVFGYQKNSNIQAKGVRSSGQKITHVVSSTMMAGLLRSLLTDRLCQEPGEEEREIQFHSDPLSAINACFEGDTVIVCPGHYVVHGTFSIADSIELEGYGLPDDIVIEKRGKGDTFVDCTGADIKISGIKFVQHDAVEGILIVHRGKTTLENCVLQCETTGVTVRTSAEFLMKNSDLYGAKGAGIEIYPGSQCTLSDNGIHHCKEGILIKDFLDEHYDIPKISMVNNIIHNNEGYGVVLVKPTIFSDLQENAEDGTEENKALKIQTSGEPDVAERVDLEELIECATGKMELCARTDPSEQVEGNCEIVNELIAASTQKGQIKKKRLSELGITQADDNLMSQEMFVGIVGNQFKWNGKGSFGTFLF
# Tests used:
# Assay in all cases: glycan array binding signal (z-score within array); higher = stronger binding
# Settings in all cases: glycan notation: IUPAC condensed, linker removed
# [1] = biological target: Gal(b1-4)GlcNAc(b1-2)[Gal(b1-4)GlcNAc(b1-4)]Man(a1-3)[GlcNAc(b1-4)][Gal(b1-4)GlcNAc(b1-2)Man(a1-6)]Man(b1-4)GlcNAc(b1-4)GlcNAc
# In short: (§1)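 Glycan array binding is given as a within-array Z-score, which can be read as non-binding when negative. The arrays, 3228 of them, came from the Consortium for Functional Glycomics database and were retained only where the protein sequence was available. Z-scores were averaged across arrays of the same protein sequence at different concentrations or buffers and across linkers.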
# [2] = biological target: Gal(b1-4)GlcNAc(b1-2)[Gal(b1-4)GlcNAc(b1-6)]Man(a1-6)[Gal(b1-4)GlcNAc(b1-2)Man(a1-3)]Man(b1-4)GlcNAc(b1-4)[Fuc(a1-6)]GlcNAc
# In short: as §1
# [3] = biological target: Gal(b1-4)GlcNAc(b1-2)[Gal(b1-4)GlcNAc(b1-6)]Man(a1-6)[GlcNAc(b1-4)][Gal(b1-4)GlcNAc(b1-2)[Gal(b1-4)GlcNAc(b1-4)]Man(a1-3)]Man(b1-4)GlcNAc(b1-4)[Fuc(a1-6)]GlcNAc
# In short: as §1
# [4] = biological target: Gal(b1-4)GlcNAc(b1-3)Gal(b1-3)GalNAc
# In short: as §1
# [5] = biological target: Gal(b1-4)GlcNAc(b1-3)Gal(b1-4)GlcNAc(b1-2)Man(a1-3)[Gal(b1-4)GlcNAc(b1-3)Gal(b1-4)GlcNAc(b1-2)Man(a1-6)]Man(b1-4)GlcNAc(b1-4)[Fuc(a1-6)]GlcNAc
# In short: as §1
# [6] = biological target: Gal(b1-4)GlcNAc(b1-3)Gal(b1-4)GlcNAc(b1-2)[Gal(b1-4)GlcNAc(b1-3)Gal(b1-4)GlcNAc(b1-6)]Man(a1-6)[Gal(b1-4)GlcNAc(b1-3)Gal(b1-4)GlcNAc(b1-2)Man(a1-3)]Man(b1-4)GlcNAc(b1-4)[Fuc(a1-6)]GlcNAc
# In short: as §1
# [7] = biological target: Gal(b1-4)GlcNAc(b1-3)Gal(b1-4)GlcNAc(b1-3)Gal(b1-4)GlcNAc(b1-3)Gal(b1-4)GlcNAc(b1-2)Man(a1-3)[Gal(b1-4)GlcNAc(b1-3)Gal(b1-4)GlcNAc(b1-3)Gal(b1-4)GlcNAc(b1-3)Gal(b1-4)GlcNAc(b1-2)Man(a1-6)]Man(b1-4)GlcNAc(b1-4)[Fuc(a1-6)]GlcNAc
# In short: as §1
# [8] = biological target: Gal(b1-4)GlcNAc(b1-3)Gal(b1-4)GlcNAc(b1-3)Gal(b1-4)GlcNAc(b1-3)Gal(b1-4)GlcNAc(b1-2)[Gal(b1-4)GlcNAc(b1-3)Gal(b1-4)GlcNAc(b1-3)Gal(b1-4)GlcNAc(b1-3)Gal(b1-4)GlcNAc(b1-6)]Man(a1-6)[Gal(b1-4)GlcNAc(b1-3)Gal(b1-4)GlcNAc(b1-3)Gal(b1-4)GlcNAc(b1-3)Gal(b1-4)GlcNAc(b1-2)Man(a1-3)]Man(b1-4)GlcNAc(b1-4)[Fuc(a1-6)]GlcNAc
# In short: as §1
# Gal3S(b1-3)GalNAc = biological target: Gal3S(b1-3)GalNAc
# In short: as §1
# [9] = biological target: Gal3S(b1-4)[Fuc(a1-3)]GlcNAc6S
# In short: as §1
# Gal6P(b1-4)GlcNAc = biological target: Gal6P(b1-4)GlcNAc
# In short: as §1
# GalNAc(a1-3)GalNAc = biological target: GalNAc(a1-3)GalNAc
# In short: as §1
# GalNAc(b1-4)GlcNAc = biological target: GalNAc(b1-4)GlcNAc
# In short: as §1
# [10] = biological target: GalNAc(b1-4)GlcNAc(b1-2)Man(a1-3)[GalNAc(b1-4)GlcNAc(b1-2)Man(a1-6)]Man(b1-4)GlcNAc(b1-4)GlcNAc
# In short: as §1
# GalNAc(b1-4)GlcNAc6S = biological target: GalNAc(b1-4)GlcNAc6S
# In short: as §1
# [11] = biological target: GlcNAc(a1-4)Gal(b1-4)GlcNAc(b1-3)Gal(b1-4)[Fuc(a1-3)]GlcNAc(b1-3)Gal(b1-4)[Fuc(a1-3)]GlcNAc
# In short: as §1
# [12] = biological target: GlcNAc(b1-3)Gal(b1-4)GlcNAc(b1-6)[GlcNAc(b1-3)]Gal(b1-4)GlcNAc
# In short: as §1
# GlcNAc(b1-3)Man = biological target: GlcNAc(b1-3)Man
# In short: as §1
# [13] = biological target: Neu5Ac(a2-3)Gal(b1-3)GalNAc(b1-4)[Neu5Ac(a2-3)]Gal(b1-4)Glc
# In short: as §1
# [14] = biological target: Neu5Ac(a2-3)Gal(b1-3)GlcNAc(b1-2)Man(a1-3)[Neu5Ac(a2-3)Gal(b1-3)GlcNAc(b1-2)Man(a1-6)]Man(b1-4)GlcNAc(b1-4)GlcNAc
# In short: as §1
# [15] = biological target: Neu5Ac(a2-3)Gal(b1-4)GlcNAc(b1-3)Gal(b1-4)GlcNAc(b1-6)[Gal(b1-3)]GalNAc
# In short: as §1
# [16] = biological target: Neu5Ac(a2-3)Gal(b1-4)[Fuc(a1-3)]GlcNAc(b1-3)Gal
# In short: as §1
# [17] = biological target: Neu5Ac(a2-6)Gal(b1-4)GlcNAc(b1-3)Gal(b1-4)GlcNAc
# In short: as §1
# [18] = biological target: Neu5Ac(a2-6)Gal(b1-4)GlcNAc(b1-3)Gal(b1-4)GlcNAc(b1-3)Gal(b1-4)GlcNAc(b1-2)Man(a1-3)[Neu5Ac(a2-6)Gal(b1-4)GlcNAc(b1-3)Gal(b1-4)GlcNAc(b1-3)Gal(b1-4)GlcNAc(b1-2)Man(a1-6)]GalNAc
# In short: as §1
# [19] = biological target: Neu5Ac(a2-6)Gal(b1-4)GlcNAc(b1-3)GalNAc
# In short: as §1
# [20] = biological target: Neu5Ac(a2-6)Gal(b1-4)GlcNAc(b1-6)GalNAc
# In short: as §1
# [21] = biological target: Neu5Ac(a2-8)Neu5Ac(a2-3)[GalNAc(b1-4)]Gal(b1-4)Glc
# In short: as §1
# [22] = biological target: Neu5Ac(a2-8)Neu5Ac(a2-8)Neu5Ac(a2-8)Neu5Ac(a2-3)[GalNAc(b1-4)]Gal(b1-4)Glc
# In short: as §1
# [23] = biological target: Neu5Gc(a2-3)Gal(b1-3)[Fuc(a1-4)]GlcNAc
# In short: as §1
binder,measurement,setting,value
B1,glycan array binding signal (z-score),[1],0.176
same,glycan array binding signal (z-score),[2],5.01
same,glycan array binding signal (z-score),[3],-0.032
same,glycan array binding signal (z-score),[4],-0.645
same,glycan array binding signal (z-score),[5],0.801
same,glycan array binding signal (z-score),[6],2.1
same,glycan array binding signal (z-score),[7],3.03
same,glycan array binding signal (z-score),[8],0.056
same,glycan array binding signal (z-score),Gal3S(b1-3)GalNAc,-0.165
same,glycan array binding signal (z-score),[9],-0.428
same,glycan array binding signal (z-score),Gal6P(b1-4)GlcNAc,-0.929
same,glycan array binding signal (z-score),GalNAc(a1-3)GalNAc,-0.406
same,glycan array binding signal (z-score),GalNAc(b1-4)GlcNAc,-0.137
same,glycan array binding signal (z-score),[10],2.96
same,glycan array binding signal (z-score),GalNAc(b1-4)GlcNAc6S,-0.496
same,glycan array binding signal (z-score),[11],2.67
same,glycan array binding signal (z-score),[12],-0.274
same,glycan array binding signal (z-score),GlcNAc(b1-3)Man,-0.054
same,glycan array binding signal (z-score),[13],0.166
same,glycan array binding signal (z-score),[14],-0.428
same,glycan array binding signal (z-score),[15],-0.09
same,glycan array binding signal (z-score),[16],-0.924
same,glycan array binding signal (z-score),[17],-1.12
same,glycan array binding signal (z-score),[18],2.65
same,glycan array binding signal (z-score),[19],2.41
same,glycan array binding signal (z-score),[20],-0.322
same,glycan array binding signal (z-score),[21],-0.847
same,glycan array binding signal (z-score),[22],0.231
same,glycan array binding signal (z-score),[23],0.247
